Source: PubChem BioAssay (Broad Institute)
Only some compounds are listed: those with a hit (about 6.8% of all), similar ones and a draw of the others.
C diff HTS: C. difficile growth inhibitors, primary screen, HTS. Clostridium difficile clinical isolate growth, OD600, 24 h; stronger effect = lower value. growth activity, negative = inhibition, % at 16 µg/mL (by protocol). AID 1259249, 2017. hit rate 0.25% among 86,000;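 active = mean growth activity at or below -80% and every replicate also at or below -80%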;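 note: 0% = DMSO wells and -100% = levofloxacin 16 µg/mL wells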
Pf Dd2 growth: P. falciparum Dd2 growth inhibitors, primary screen, SYBR Green fluorescence, single dose replicates; 72 h; stronger effect = lower value; activity change, % at 10 µM; hit rate 2.3% among 94,000; in the data active = activity change below about -80%
T cruzi growth-1: T. cruzi intracellular proliferation inhibitors, primary screen, cell-based, beta-gal Tulahuen parasites, NIH3T3 host, luminescence; inhibition, % at 8.34 µM; T. cruzi beta-gal in NIH3T3, GalScreen luminescence, 90 h; hit rate 5.9% among 77,000;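 active = mean inhibition above about 93%, with at least 55% of replicates each passing it, limit read from the data, passing the limit was not always enough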
T cruzi growth-2: T. cruzi intracellular proliferation inhibitors, confirmation, cell-based, NIH3T3 host, beta-gal parasite, luminescence, cherry-pick; T. cruzi beta-gal in NIH3T3, GalScreen luminescence, 90 h; AID 651739, 2012; hit rate 72% among 5,600; shares compounds with T cruzi growth-1; inhibition, % at 8.35 µM;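 active = mean replicate inhibition above about 95% and at least 55% of replicates individually reaching it, limit read from the data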
T cruzi growth-3: inhibitors of intracellular T. cruzi replication, confirmation, NIH3T3 host cells, beta-gal parasites, cherry-pick, set 2; AID 651740, 2012; inhibition, % at 2.09 µM; hit rate 21% among 5,600; T. cruzi beta-gal in NIH3T3, GalScreen luminescence, 90 h; shares compounds with T cruzi growth-1;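 active = mean inhibition above about 95%, with at least 55% of replicates also reaching it, limit read from the data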;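 note: plate controls were neutral control median for no effect and positive control median for full effect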
NIH3T3 tox: cytotoxicity in mouse NIH/3T3 fibroblasts, confirmation, cytotoxicity control for T. cruzi proliferation inhibitor project, cell-based, cherry-pick, single point | shares compounds with T cruzi growth-1 | NIH/3T3 viability, CellTiter-Glo ATP luminescence, 90 h | cytotoxicity (signal decrease), % at 8.35 µM | hit rate 14% among 5,600;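 active = mean signal decrease across replicates above about 35% based on untreated-well scatter, with enough replicates individually passing, limit read from the data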;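 note: 0% = median of neutral control wells and 100% = median of positive control wells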
3T3 cytotox 2: NIH/3T3 fibroblast cytotoxicity, confirmation, cytotoxicity control, cell-based, cherry-pick, single point, set 2; NIH/3T3 viability, CellTiter-Glo ATP luminescence, 90 h; hit rate 56% among 5,600; shares compounds with T cruzi growth-1; inhibition, % at 24.9 µM;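 active = mean loss of cell viability signal at or above a set limit, and enough replicates individually reaching it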;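 note: 0% = median of neutral control wells and 100% = median of positive control wells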
An asterisk follows results filed as active; ? = inconclusive; nt = no result shown; ! = not active in a repeat.

SMILES | C diff HTS | Pf Dd2 growth | T cruzi growth-1 | T cruzi growth-2 | T cruzi growth-3 | NIH3T3 tox | 3T3 cytotox 2
O=C(c1ccccn1)N1CC2(C1)[C@@H](c1ccccc1)[C@@H](CO)N2C(=O)C1CCCC1 | -2 | 18 | nt | nt | nt | nt | nt
C[C@@H]1CCCCO[C@@H](CN(C)C(=O)Nc2ccc(F)cc2)[C@@H](C)CN([C@H](C)CO)C(=O)c2cc(NC(=O)Nc3ccccc3)ccc2O1 | 9 | 72 | -5 | nt | nt | nt | nt
Cc1noc(C)c1S(=O)(=O)Nc1ccc2c(c1)C(=O)N([C@@H](C)CO)C[C@@H](C)[C@H](CN(C)C(=O)c1ccncc1)OCCCC[C@H](C)O2 | 5 | 28 | 71 | nt | nt | nt | nt
O=C(C[C@H]1C[C@H]2c3cc(NC(=O)Nc4ccc(F)cc4)ccc3O[C@H]2[C@@H](CO)O1)NC1CCCC1 | nt | -10 | 5 | nt | nt | nt | nt
CCCC#Cc1cnc2c(c1)C(=O)N([C@H](C)CO)C[C@@H](C)[C@@H](CN(C)C(=O)Nc1ccc(OC)cc1)O2 | 1 | 3 | -27 | nt | nt | nt | nt
N#Cc1cccc(-c2ccc3c(c2)[C@@H]2[C@@H](CCN2S(=O)(=O)c2ccccc2)[C@H](CO)N3)c1 | -3 | 4 | 83 | nt | nt | nt | nt
O=C(CN1CCOCC1)N1CCCCN2[C@@H](CO)[C@H](c3ccc(C#Cc4ccccc4F)cc3)[C@@H]2C1 | 30 | -18 | 107* | 112* | 80 | 42* | 102*
C[C@@H]1CCCCO[C@@H](CN(C)C(=O)CCC(F)(F)F)[C@@H](C)CN([C@H](C)CO)C(=O)c2cc(N(C)C)ccc2O1 | -1 | -14 | 99*! | 61 | 10 | 1 | -52
C[C@@H]1CN([C@H](C)CO)S(=O)(=O)c2ccc(C#Cc3cccnc3)cc2O[C@@H]1CN(C)C(=O)Nc1ccc2c(c1)OCO2 | -10 | -63 | ? | 77 | 62 | 18 | 40*
COC(=O)[C@@H]1[C@@H](CO)[C@@H]2Cn3c(ccc(-c4ccc(F)cc4)c3=O)[C@@H]2N1C(=O)C1CCC1 | 0 | nt | 114* | -16 | -14 | -5 | 6
Cc1ccc(S(=O)(=O)N2CC[C@@H]3[C@H]2c2cc(-c4ccccc4F)ccc2N[C@@H]3CO)cc1 | -2 | 9 | ? | 99* | 76 | 38* | 100*
O=C(c1ccccn1)N1CC2(C1)[C@H](c1ccccc1)[C@H](CO)N2Cc1ccc(Cl)cc1 | 8 | -45 | nt | nt | nt | nt | nt
COc1ccc(S(=O)(=O)N(C)C[C@@H]2OCCCC[C@@H](C)Oc3ccc(NC(=O)c4ccccc4)cc3C(=O)N([C@H](C)CO)C[C@@H]2C)cc1 | 6 | -65 | 65 | nt | nt | nt | nt
C[C@@H]1CN([C@H](C)CO)S(=O)(=O)c2ccc(C#CCN(C)C)cc2O[C@H]1CN(C)Cc1ccccc1F | -4 | -67 | 110* | 106* | 87 | 61* | 106*
CC(C)NC(=O)N1[C@H](CO)[C@H]2c3ccccc3N(C)C[C@H]21 | 5 | -3 | -17 | nt | nt | nt | nt
C[C@@H]1CCCCO[C@H](CN(C)C(=O)Nc2ccc3c(c2)OCO3)[C@@H](C)CN([C@H](C)CO)C(=O)c2cc(NC(=O)Cc3ccccc3)ccc2O1 | -3 | -32 | 38 | nt | nt | nt | nt
CN(C)CCCNC(=O)[C@H]1[C@H](CO)[C@H]2Cn3c(ccc(-c4ccncc4)c3=O)[C@@H]1N2C(=O)CC1CC1 | -2 | 13 | 40 | nt | nt | nt | nt
COc1ccccc1NC(=O)N(C)C[C@H]1OCc2ccccc2-c2ccccc2C(=O)N([C@@H](C)CO)C[C@@H]1C | -1 | -39 | 51 | nt | nt | nt | nt
O=C(NCc1ccccc1Cl)[C@H]1[C@H](CO)[C@H]2Cn3c(cccc3=O)[C@H]2N1C(=O)C1CCCC1 | 8 | -4 | 67 | nt | nt | nt | nt
CCNC(=O)C[C@H]1CC[C@@H]2[C@H](COc3ccc(NC(=O)Nc4ccccc4F)cc3C(=O)N2C)O1 | 7 | 8 | 16 | nt | nt | nt | nt
C/C=C/c1ccc([C@@H]2[C@H](CO)N[C@H]2CN(CC)C(=O)c2ccccn2)cc1 | -7 | -6 | 21 | nt | nt | nt | nt
C[C@@H]1CCCCO[C@H](CN(C)Cc2ccc(Cl)c(Cl)c2)[C@@H](C)CN([C@H](C)CO)C(=O)c2cc(NC(=O)Nc3ccccc3)ccc2O1 | 9 | 2 | 90 | nt | nt | nt | nt
